Compound activity (PubChem)
The list is not random: actives were taken first. Their share in the collection is about 3%.
p53null 39C tox: kills p53 null cells at the nonpermissive temperature; Potency, µM (titrated, usually from 46.1 µM), without a hit: at the top dose activity, negative = cell killing, most hits filed as cytotoxic; H1299 p53-null (neo) cells, 39C, ATPlite viability, 24 h; AID 904; hit rate 0.97% among 55,000;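 also: 0% = DMSO only and -100% = full killing by 100 µM tamoxifen; nearly all actives have a fitted effect of over 50% in size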
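Temperature-shift cytotoxicity format: compound titrations on p53-null or A138V-expressing H1299 cells held 24 hr at 39C, cell ATP then measured, AC50 from Hill model.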
SKOV3 invasion: ovarian cancer metastasis inhibition, 3D TME model. Potency, µM (titrated, usually from 45.8 µM), for the others: at the highest dose activity change, negative = inhibition, most hits filed as inhibitors. SKOV3ip1-GFP adhesion/invasion on 3D omental model, fluorescence. AID 1963576. hit rate 0.1% among 46,000;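 also: plate controls were DMSO wells for no effect and tomatine positive control wells for full effect; nearly all actives have a fitted effect of over 65% in size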
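Adhesion/invasion was scored as fixed GFP-labeled SKOV3ip1 cell counts (488/509 nm), normalized to DMSO and tomatine controls. Cancer cells in serum-free medium, with four compound doses (0.36-46 umol/L), sat 2 hr at RT then 16 hr at 37 C on a 48 hr fibroblast/mesothelial/ECM culture.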
S16 viability: S16 Schwann cell cytotoxicity; S16 Pmp22-F2sN Schwann cells viability, CellTiter-Glo, 24 h; Potency, µM (highest dose often 57.5 µM), for the others: top-dose activity change, negative = cytotoxicity, most hits filed as cytotoxic; hit rate 0.48% among 43,000; AID 1508642; also: nearly all actives have a fitted effect of over 65% in size
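Viability was measured by CellTiter-Glo luminescence (15 min, room temperature). This followed 24 h at 37 °C of compound exposure (23 nL pin transfer) in S16 Pmp22-F2sN Schwann cells, 500-1,000 per well.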
PMP22 txn: modulates PMP22 transcription in S16 Schwann cells; S16 Pmp22-F2sN Schwann cells (luciferase reporters placed in the Pmp22 gene), FLuc/NLuc coincidence luminescence, 24 h; Potency, µM (highest dose often 57.5 µM), for the others: at the highest dose activity change, negative = inhibition, most hits filed as inhibitors; hit rate 2% among 43,000; active = clear falling dose curves in both reporters; inconclusive = both reporters move, but less clearly or upward; inactive = either reporter flat; the % is the NLuc reporter signal
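qHTS, 1536-well. Cells seeded, compounds added by pin tool, 24 h 37C. Nano-Glo reagent 1 (lysis/FLuc), 10 min RT, read; Stop&Glo, 10 min RT, read NLuc.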
pS6 MEF inh: reduces mTORC1 signaling in Tsc2 and p53 null MEF cells; AID 493208; Tsc2-/- p53-/- MEF, phospho-rpS6 immunofluorescence/PI, 24 h; Potency, µM (highest dose often 38.3 µM), for the others: top-dose activity change, negative = inhibition, hits mostly inhibitors; hit rate 0.78% among 44,000;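 also: plate controls were DMSO for no effect and rapamycin for full effect; nearly all actives have a fitted effect of over 50% in size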
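Tsc2-/-, p53-/- mouse embryonic fibroblasts (empty-vector line) exposed to compound 24 hrs at 37 C, fixed, immunostained for phospho-rpS6 and counterstained with propidium iodide. Acumen laser scanning gives % positive cells from Alexa 488/PI ratio, thresholded using 7.5 nM rapamycin; PI count gives viability.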
p53null 32C tox: selectivity test: cytotoxicity in p53 null cells, permissive temperature | H1299-neo p53 null cells, ATP luminescence, 24 h, 32C | Potency, µM (series often up to 46.1 µM), for inactives: at the highest dose activity change, negative = cytotoxicity, usual class: cytotoxic | hit rate 0.62% among 55,000 | AID 903;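 also: 0% = DMSO only and -100% = full killing by 100 µM tamoxifen; nearly all actives have a fitted effect of over 55% in size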
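H1299-neo (p53-null) cells, 600/well, were pre-incubated overnight at 37C, then exposed to compounds at up to 46 uM for 24 hr at 32C. Viability was measured as ATP content by luminescence, and AC50 values came from Hill fits.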
* marks the source's active call; other numbers are inactive results; i = inactive; ? = inconclusive; · = no result shown. Unless noted, calls follow the shape of the dose curve; as a rule, active = well fitted curve in the direction sought with a large enough effect; inconclusive = small, poorly fitted or top-dose-only effect, or another doubt; inactive = no such curve, though single readings can be large; an effect the other way counts as inactive or inconclusive. Unless noted, % is scaled to controls: 0 for no effect and ±100 for the full control effect; potency is read from the fitted curve at half-maximal effect.

SMILES | p53null 39C tox | SKOV3 invasion | S16 viability | PMP22 txn | pS6 MEF inh | p53null 32C tox
Cc1cc(C)c(NS(=O)(=O)c2ccc(-c3cnc(C4CC4)o3)cc2)c(C)c1 | ? | i | 0.794µM* | ? | ? | 47.0%
Cc1cccc2c1-c1sc(C(=O)N(C)c3cccc(C(F)(F)F)c3)cc1CO2 | -7.5% | -6.5% | -14.0% | -28.9% | -0.5% | -6.0%
CCOc1ccc(NC(=O)Cn2c(=O)cc(C)c3c(C)nn(C)c32)cc1 | 2.6% | -4.6% | ? | -14.2% | ? | -5.2%
COc1ccccc1NC(=O)C1CCC(CNS(=O)(=O)c2ccc3c(c2)CC(C)N3C(C)=O)CC1 (centres undefined) | -6.7% | i | ? | 18.9µM* | ? | 10.5%
O=C(O)c1ccc(-c2cc3cccnc3c(-c3ccc4nonc4c3)n2)cc1 | · | 7.0% | · | · | · | ·
Cc1ccc(C(=O)CSc2nc3cc(C(=O)NC4CCCC4)ccc3c(=O)n2CC2CCCO2)cc1 (centres undefined) | -11.1% | i | ? | 24.1% | 6.3% | -13.9%
Cc1ccc(-n2c(SCc3cccc(F)c3)nc3[nH]ncc3c2=O)cc1C | 11.4% | 3.9% | ? | ? | 1.2% | 19.1%
COc1ccc(C(=O)/C=C/c2cn(CC(O)CN(CC(C)C)CC(C)C)c3ccccc23)cc1 (centres undefined) | -1.3% | i | -2.5% | ? | -9.6% | -7.2%
CC1CCn2c(nc3cc(C(=O)NCCc4ccccc4)ccc32)C1 (centres undefined) | 25.1µM* | i | 13.4% | 24.7% | 2.2% | 12.6µM*
CC(C)C(=O)Nc1ccccc1OCc1cc(=O)n2ccccc2n1 | 11.4% | -6.4% | -1.7% | 1.0% | -24.6% | -4.6%
COC(=O)c1c(NC(=O)c2ccc(S(=O)(=O)N3CCCCC3)cc2)sc2c1CCN(C)C2 | -1.1% | ? | ? | ? | 4.14µM* | -18.4%
CC(C)(C)c1ccc(S(=O)(=O)N2CCC(c3ccncc3)CC2)cc1 | ? | 13.8% | ? | ? | 18.5µM* | ?
CCOc1ccccc1NC(=O)CN1C(=O)C(=O)c2ccccc21 | ? | 8.5% | -29.5% | ? | 2.61µM* | -2.1%
OC1CCC(Nc2ncc3nc(Nc4c(F)cc(F)cc4F)n([C@@H]4CCOC4)c3n2)CC1 (some centres undefined) | · | 33.4% | · | · | · | ·
COc1ccc(CCN2C(=O)c3[nH]nc(-c4ccccc4O)c3C2c2cccc(OC)c2)cc1 (centres undefined) | 18.7% | -30.9% | ? | ? | 14.7µM* | 6.5%
C[C@@H](N)c1ccc(C(=O)Nc2ccnc3[nH]ccc23)cc1 | · | -11.1% | · | · | · | ·
Cc1ccc(NC(=O)CSc2[nH]c(=O)ncc2C)cc1 | 12.6µM* | -0.3% | -2.5% | 4.1% | 3.3% | 11.2µM*
COc1ccc(/C=C/C(=O)Nc2ccc3nc4c(c(Nc5ccccc5OC)c3c2)CCCC4)cc1 | ? | 1.26µM* | ? | ? | 2.33µM* | -8.6%
COc1ccc(Nc2c3c(nc4ccc(NC(=O)/C=C/c5cc(OC)c(OC)c(OC)c5)cc24)CCCC3)cc1OC | 7.08µM* | -8.8% | 11.2µM* | ? | 2.07µM* | 12.6µM*
COc1cc(C(=O)NCC(c2cccnc2)N2CCN(c3ccc(F)cc3)CC2)cc(OC)c1OC (centres undefined) | 15.8µM* | 1.5% | 10.3% | 6.7% | 2.8% | -22.0%
CCOc1ccc(S(=O)(=O)Nc2cccc(-c3ccc(N4CCC(C)CC4)nn3)c2)cc1 | ? | ? | · | · | -3.5% | ?
N=c1n(CCO)c2ccccc2n1CCOc1ccc(F)cc1 | -2.5% | 2.9% | · | · | ? | -2.1%
COc1ccc(C(=O)Nc2nc3c(s2)Cc2c(Br)ccc(OC)c2-3)cc1OC | -14.5% | 1.0% | ? | ? | -2.2% | -5.3%
Cc1c(Cl)cccc1NC(=O)Cn1cc(C(=O)C2CCCCC2)c2ccccc21 | ? | ? | ? | 10µM* | -22.8% | 13.7%
COC(=O)c1ccc(CSc2nc3c([nH]c4ccccc43)c(=O)n2-c2cccc(OC)c2)o1 | 14.0% | i | -7.5% | -23.8% | -8.7% | 12.7%
SMILES | p53null 39C tox | SKOV3 invasion | S16 viability | PMP22 txn | pS6 MEF inh | p53null 32C tox
CCc1ccc(C2=CC(c3cccc(OC)c3OC)n3c(nc4ccccc43)N2)cc1 (centres undefined) | ? | 13.3% | ? | ? | 0.1% | 14.1µM*
CC(C)C(=O)Nc1ncc(-c2cc(C(F)F)nn2-c2c(Cl)cccc2Cl)s1 | · | -24.3% | · | · | · | ·
CN(CCCNC(=O)c1cc2c(Cl)nc3ccccc3c2s1)Cc1ccccc1 | 25.1µM* | ? | ? | ? | 13.1µM* | ?
CCCCc1c(C)nc2c(-c3ccc(Cl)cc3)c(C)[nH]n2c1=O | · | i | 5.01µM* | 11.3µM* | 9.7% | ·
COc1ccc(C)cc1S(=O)(=O)NCC(c1cccs1)S(=O)(=O)c1ccc(C)cc1 (centres undefined) | 10.1% | -2.5% | 25.1µM* | ? | -6.6% | 17.4%
CCOc1ccccc1CNC(=O)C1CCN(c2nnc(C)c3c(C)n(-c4ccc(C)cc4)nc23)CC1 | 15.8µM* | 7.94µM* | ? | ? | -12.7% | ?
C[C@H]1[C@@H](OC(=O)CCC(=O)O)O[C@@H]2O[C@@]3(C)CC[C@@H]4[C@H](C)CC[C@@H]1[C@@]24OO3 | · | -15.2% | · | · | · | ·
Fc1ccc(N2CCN(c3ncnc4c3nc3n4CCCC3)CC2)cc1 | -20.5% | 6.2% | ? | 4.5µM* | -0.6% | ?
Cc1ccc2nc(-c3cccc(N)c3)[nH]c2c1 | ? | · | · | · | · | 12.6µM*
Cc1ccc(Nc2c3c(nc4nncn24)CCC3)cc1 | -5.1% | 6.6% | 3.6% | ? | 1.7% | 4.9%
O=C(/C(C=Nc1ccc(Br)cc1)=C(/O)c1ccco1)C(F)(F)F | ? | · | · | · | · | 5.01µM*
Cc1ccnc(NS(=O)(=O)c2ccc(NC(=O)Nc3ccc(S(=O)(=O)Nc4nccc(C)n4)cc3)cc2)n1 | · | 8.6% | · | · | · | ·
O=C1NC(O)CCN1[C@@H]1O[C@H](CO)[C@H](O)[C@H]1O (some centres undefined) | · | -15.1% | · | · | · | ·
Cn1c(SCc2ccccc2F)nc2c([nH]c3ccccc32)c1=O | -10.4% | 0.8% | 0.6% | -3.3% | -7.5% | -0.9%
NC(=O)c1ncn([C@@H]2O[C@H](CO)[C@@H](O)[C@@H]2O)c1O | · | 0.7% | · | · | · | ·
